In paper PMC5540273 (PLoS ONE, 2017):

Legend:
Details in all cases: concentration: 1 μM, replicates: in singlicate; n = 1
[1] = system: MET
[2] = system: T1, MINK
T1 construct: gene MINK1

[3] = system: MKK7
[4] = system: MKNK1
[5] = system: MKNK2
[6] = system: T2, MLCK
T2 construct: gene MYLK3

[7] = system: T3, MLK1
T3 construct: gene MAP3K9

[8] = system: MLK2
[9] = system: MLK3
[10] = system: MRCKA
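Also: KINOMEscan kinase panel screen.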

| Structure (SMILES) | %Inh [1] [%] | %Inh [2] [%] | %Inh [3] [%] | %Inh [4] [%] | %Inh [5] [%] | %Inh [6] [%] | %Inh [7] [%] | %Inh [8] [%] | %Inh [9] [%] | %Inh [10] [%] |
| --- | --- | --- | --- | --- | --- | --- | --- | --- | --- | --- |
| CCCNC(=O)Nc1ccc(Oc2ncnc3ccn(C)c23)cc1 | 8 | 1 | 0 | 23 | 0 | 0 | 6 | 6 | 0 | 3 |
| Cc1ccc(-c2ccc3c(ccc4sc5c(c43)NC[C@@H](C)N=C5N(C)C)n2)cn1 | 0 | 0 | 0 | 0 | 0 | 0 | 0 | 0 | 0 | 0 |
| CCC(=O)c1c(-c2ccccc2)c2cc(Cl)ccc2c(=O)n1Cc1cc(S(C)(=O)=O)n(CCC(C)(C)O)n1 | 0 | 0 | 0 | 0 | 0 | 7 | 3 | 0 | 24 | 0 |
| O=C(Nc1ccc2c(c1)OCO2)NC1CCN(c2ccnc(NCc3ccc(F)cc3)n2)CC1 [GSK1379859] | 0 | 0 | 0 | 0 | 0 | 0 | 0 | 0 | 0 | 0 |
| COc1cc(Nc2nccc(N3CCC(NC(=O)C(C)c4ccc(Cl)cc4)C3)n2)cc(OC)c1OC (centres unmarked) [GSK1379757] | 0 | 0 | 15 | 0 | 16 | 0 | 22 | 0 | 28 | 15 |
| Cc1ccc(Oc2ccc(Nc3ncnc4cc[nH]c34)cc2C)cn1 | 4 | 10 | 0 | 34 | 41 | 0 | 5 | 19 | 1 | 0 |
| Nc1ncnc2c1ncn2-c1cccc2ccccc12 [SKF-97184] | 0 | 12 | 0 | 0 | 0 | 0 | 0 | 19 | 0 | 0 |
| COc1cc2nccc(Nc3cccc(Oc4ccccc4)c3)c2cc1OC.Cl [GW284543] | 0 | 0 | 0 | 0 | 0 | 4 | 0 | 0 | 11 | 4 |
| COc1cccc(C2=C(N(C)c3ccccc3)C(=O)NC2=O)c1 [SB-334865] | 0 | 11 | 0 | 3 | 0 | 0 | 0 | 0 | 12 | 0 |
| O=C(Nc1n[nH]c2nc(-c3ccccc3)c(Br)cc12)C1CC1 [SB-708998] | 0 | 6 | 0 | 7 | 1 | 21 | 0 | 18 | 22 | 0 |
| O=C(Nc1n[nH]c2cc(-c3ccccc3F)ccc12)C1CC1 [SB-733371] | 0 | 69 | 10 | 0 | 18 | 29 | 0 | 5 | 0 | 0 |
| FC(F)(F)c1ccc(-c2ncn(CCCN3CCOCC3)c2-c2ccncc2)cc1 [SB-217780] | 4 | 0 | 0 | 16 | 58 | 0 | 0 | 2 | 5 | 0 |
| COc1ccc(-n2cnc3c(N)ncnc32)cc1 [SKF-97236] | 0 | 9 | 15 | 9 | 33 | 11 | 0 | 37 | 20 | 0 |
| CCC(=O)c1c(-c2ccccc2)c2cc(Cl)ccc2c(=O)n1Cc1ccc(C(=O)O)cc1 | 0 | 0 | 0 | 0 | 0 | 0 | 0 | 0 | 0 | 0 |
| COc1cc(Nc2nccc(N3CCC(NC(=O)C4COc5ccccc5O4)C3)n2)cc(OC)c1OC (centres unmarked) [GSK1379761] | 19 | 0 | 0 | 0 | 31 | 12 | 63 | 4 | 44 | 0 |
| COc1ccc(-c2cc3c(C)nc(N)nc3n([C@H]3CC[C@H](OCCO)CC3)c2=O)cn1 | 0 | 1 | 0 | 0 | 0 | 17 | 0 | 0 | 3 | 0 |
| COc1ccc(Nc2nccc(N3CCC(NS(=O)(=O)c4ccc(NC(C)=O)cc4)C3)n2)cc1 (centres unmarked) [GSK1379729] | 10 | 3 | 19 | 22 | 0 | 0 | 0 | 48 | 18 | 10 |
| COc1cc2ncn(-c3cc(OCc4ccncc4Br)c(C(N)=O)s3)c2cc1OC [GW854278] | 0 | 44 | 0 | 15 | 8 | 0 | 2 | 17 | 9 | 0 |

| Structure (SMILES) | %Inh [1] [%] | %Inh [2] [%] | %Inh [3] [%] | %Inh [4] [%] | %Inh [5] [%] | %Inh [6] [%] | %Inh [7] [%] | %Inh [8] [%] | %Inh [9] [%] | %Inh [10] [%] |
| --- | --- | --- | --- | --- | --- | --- | --- | --- | --- | --- |
| Nc1nc(N)c2nc(-c3ccccc3)[nH]c2n1 [SKF-12778] | 0 | 0 | 29 | 0 | 1 | 0 | 40 | 66 | 40 | 15 |
| Cl.c1ccc(Cn2cnc3cc(Nc4ncnc5ccccc45)ccc32)cc1 [GW272142] | 33 | 0 | 17 | 0 | 6 | 0 | 0 | 0 | 11 | 16 |
| COc1ccc(CNC(=O)NC2CCN(c3ccnc(Nc4ccc(F)cc4)n3)C2)cc1 (centres unmarked) [GSK1379706] | 0 | 80 | 10 | 0 | 0 | 8 | 0 | 0 | 17 | 16 |
| O=C(Nc1n[nH]c2nc(-c3ccccc3)c(Cl)cc12)C1CC1 [SB-734909] | 0 | 28 | 0 | 17 | 8 | 26 | 0 | 0 | 0 | 0 |
| Nc1n[nH]c2nnc(-c3ccccc3)c(-c3ccccc3)c12 [GW554060] | 0 | 0 | 7 | 11 | 49 | 0 | 0 | 0 | 8 | 4 |
| CN1C(=O)C(Nc2cc(Cl)c(O)c(Cl)c2)=C(c2ccc(Cl)cc2)C1=O [SB-404321] | 0 | 0 | 0 | 38 | 19 | 0 | 0 | 0 | 0 | 5 |
| CCc1ccc(-c2ccc3c(c2)-c2nn(C)cc2S(=O)(=O)N3C)cc1 | 0 | 41 | 16 | 37 | 0 | 28 | 1 | 29 | 11 | 0 |
| Cc1cc(Nc2nc(-c3cccc(C)n3)nc3ccccc23)ccn1 [GW872411] | 32 | 1 | 0 | 1 | 0 | 0 | 0 | 28 | 0 | 0 |
| O=C(NCCNc1ccnc(Nc2ccc(F)cc2)n1)Nc1ccc2c(c1)OCO2 [GSK1379882] | 0 | 4 | 0 | 23 | 5 | 0 | 0 | 0 | 0 | 9 |
| Fc1cccc(CSc2nnc(-c3ccc4c(c3)CCO4)o2)c1 | 10 | 5 | 6 | 3 | 4 | 7 | 0 | 0 | 0 | 0 |
| Nc1nc(-c2ccccc2F)c(-c2ccnc3ccccc23)s1 [GW560459] | 0 | 81 | 15 | 12 | 0 | 0 | 0 | 0 | 5 | 15 |
| Nc1n[nH]c2ncc(-c3ccccc3)cc12 [SB-517081] | 0 | 11 | 0 | 53 | 88 | 0 | 17 | 0 | 0 | 3 |
| CN(C)c1cc(-c2ccc3c(N)n[nH]c3c2)nc(N)n1 [GSK2219329] | 0 | 0 | 0 | 0 | 9 | 0 | 3 | 0 | 3 | 0 |
| O=c1cc(N2CCOCC2)nc2n(Cc3ccc(F)c(Cl)c3)ccn12 [GSK2297099] | 0 | 0 | 0 | 5 | 1 | 7 | 0 | 0 | 0 | 0 |
| COc1cc(Nc2ccnc3ccc(C(F)(F)F)cc23)cc(OC)c1OC [GW577382] | 0 | 17 | 0 | 29 | 9 | 0 | 3 | 31 | 23 | 22 |
| COc1cc2ncn(-c3cc(OCCCc4ccccc4)c(C(N)=O)s3)c2cc1OC [GSK205189] | 5 | 3 | 0 | 3 | 0 | 0 | 3 | 19 | 8 | 0 |
| CCC(=O)c1c(-c2ccccc2)c2cc(Cl)ccc2c(=O)n1Cc1cc(S(C)(=O)=O)n(CC(N)=O)n1 | 0 | 14 | 0 | 0 | 0 | 0 | 0 | 10 | 1 | 0 |
